Measured values: PubChem BioAssay (Tox21)
Inconclusive results are not listed. A number with no mark means an inactive call. Calls of active or inactive are those of the source. Calls come from the whole dose curve; as a rule, active = well fitted cell-killing curve with a large enough effect in the repeat runs; inconclusive = weak or mixed curves, or effect the other way; inactive = flat fitted curve, though single readings scatter.
% is set by controls: 0 for no effect and ±100 for the full control effect.

Assay: cAMP Responsive Elements (CRE) small molecule antagonists, cell-based qHTS assay: qHTS cell viability counter screen (AID 2060913); note: nearly all actives have a fitted effect of over 40% in size
Conditions: CRE-bla HEK293T viability, CellTiter-Glo luminescence, 5 h; series mostly up to 92.4 µM; viability change, negative = cytotoxic: at the top concentration
Method in brief: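 CRE-bla HEK293T cells were seeded in assay medium with 10% dialyzed FBS, incubated 18 hrs at 37 C, then exposed to compounds plus 0.25 uM final NKH477 for 3 hrs. Viability was read by CellTiter-Glo luminescence after 30 min, in the same wells.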
In the case of `COc1c(Br)cc(Br)c(C)c1Br`, the “viability change, negative = cytotoxic” value is reported as -2.94%. In the case of `CCC(C)C(C)=O` (stereo not given), the “viability change, negative = cytotoxic” value is reported as 11.4%. For `CNC(=O)Nc1ccc(Cl)c(Cl)c1`, the “viability change, negative = cytotoxic” value was -5.94%. With `CC(C)(C)C(=O)O` the “viability change, negative = cytotoxic” value was 5.66%. In the case of `CC(C)(C(=O)c1cccnc1)c1cccnc1`, the “viability change, negative = cytotoxic” value is reported as -2.22% [at 42.5 µM]. With `OC1CCCc2ccccc21` (stereo not given) the “viability change, negative = cytotoxic” value was 4.14%. With `CC1CCC2CC1C2(C)C` (stereo not given) the Potency was “inactive”. In the case of `CCC(C)C1CCCCC1=O` (stereo not given), the “viability change, negative = cytotoxic” value is reported as 7.04%. With `CCCOCC(C)OCC(C)O` (stereo not given) the “viability change, negative = cytotoxic” value was -0.124%. With `NC(=O)c1ccncc1` the “viability change, negative = cytotoxic” value was -7.44%. For `CCCCCCCC[Si](OCC)(OCC)OCC`, the “viability change, negative = cytotoxic” value was 9.4%. For `O=C(O)Cc1cccc2ccccc12`, the Potency was “inactive”. In the case of `C[C@]12CC[C@@H]3c4ccc(O)cc4CC[C@H]3[C@@H]1CC[C@@H]2O`, the Potency is reported as “inactive”. For `CCCC(C)c1ccccc1O` (stereo not given), the “viability change, negative = cytotoxic” value was -12.3%. In the case of `CC(CO)(CO)CO`, the “viability change, negative = cytotoxic” value is reported as 3.67%. For `c1ccc(CNCCNCc2ccccc2)cc1`, the “viability change, negative = cytotoxic” value was 2.3% [at 42.5 µM]. With `Cc1cc(C)c(O)c(C(C)(C)C)c1` the “viability change, negative = cytotoxic” value was -11.7%. With `C=CC(=C)CCCC(C)(C)OC(C)=O` the “viability change, negative = cytotoxic” value was 7.38%. With `COc1ncnc(NS(=O)(=O)c2ccc(N)cc2)c1OC` the “viability change, negative = cytotoxic” value was 7.05% [at 42.5 µM]. In the case of `CC1=NN(c2cc(S(=O)(=O)O)ccc2Cl)C(=O)C1N=Nc1ccccc1` (stereo not given), the “viability change, negative = cytotoxic” value is reported as 7.5%. In the case of `COc1ccc(C(=O)c2ccccc2O)c(O)c1`, the Potency is reported as “inactive”. With `CCCCCCCC(=O)OCC(COC(=O)CCCCCCC)OC(=O)CCCCCCC` the Potency was “inactive”. In the case of `CCCCCCCC/C=C\CCCCCCCC(=O)OC[C@@H](O)[C@H]1OC[C@H](O)[C@H]1O`, the “viability change, negative = cytotoxic” value is reported as -0.788%. With `Nc1ccc(Nc2ccccc2)cc1` the Potency was “inactive”. For `CC(CO)(CO)C(=O)O`, the “viability change, negative = cytotoxic” value was -0.433%. In the case of `O=C(OCCCCCOC(=O)c1ccccc1)c1ccccc1`, the “viability change, negative = cytotoxic” value is reported as 2.62%. For `COC(=O)c1ccc(C(=O)OC)cc1`, the Potency was “inactive”. For `CC(=O)NCCO`, the “viability change, negative = cytotoxic” value was 1.36%. With `BrC/C=C/CBr` the viability change, negative = cytotoxic was 15.6% [at 18.9 µM]. With `Nc1ccc(Cl)cc1Cl` the Potency was “inactive”. In the case of `COc1ccc(/C=C/C(=O)c2ccc(OC)cc2OC)cc1`, the “viability change, negative = cytotoxic” value is reported as 15.7% [at 42.5 µM]. For `CC(=O)OCC(COC(C)=O)OC(C)=O`, the Potency was “inactive”. With `Fc1ccccc1-c1ccccc1` the “viability change, negative = cytotoxic” value was -9.66%. For `c1ccc(CCc2ccccc2)cc1`, the “viability change, negative = cytotoxic” value was 2.16%. For `CC(C)(CO)[C@@H](O)C(=O)NCCCO`, the “viability change, negative = cytotoxic” value was 0.412% [at 42.5 µM]. With `OC1(c2ccc(Cl)cc2)CCNCC1` the “viability change, negative = cytotoxic” value was 3.22% [at 42.5 µM]. For `Cc1ccccc1C(=O)O`, the “viability change, negative = cytotoxic” value was -14.6%. With `C1COCCO1` the “viability change, negative = cytotoxic” value was 8.27%. For `CCCc1cc(C(N)=S)ccn1`, the “viability change, negative = cytotoxic” value was -1.53% [at 42.5 µM]. With `COc1cccc(OC)c1O` the “viability change, negative = cytotoxic” value was 5.28%.

Assay: cAMP Responsive Elements (CRE) small molecule agonists, cell-based qHTS assay: qHTS cell viability counter screen (AID 2060914);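 note: viability read after 3 h of compound exposure; nearly all actives have a fitted effect of over 50% in size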
Conditions: CRE-bla HEK293T viability, CellTiter-Glo luminescence, 5 h; series mostly up to 92.4 µM; activity change, negative = cytotoxicity: at the top concentration
Method in brief: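 Cytotoxicity counter screen multiplexed with the CRE-bla reporter assay in HEK 293T cells: 3 h compound exposure at 37 °C, followed by CellTiter-Glo luminescence measured in the same wells.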
For `COc1c(Br)cc(Br)c(C)c1Br`, the “activity change, negative = cytotoxicity” value was 0.126%. With `CCC(C)C(C)=O` (stereo not given) the “activity change, negative = cytotoxicity” value was 9.79%. With `CNC(=O)Nc1ccc(Cl)c(Cl)c1` the “activity change, negative = cytotoxicity” value was -7.8%. For `CC(C)(C)C(=O)O`, the “activity change, negative = cytotoxicity” value was -13.2%. With `CC(C)(C(=O)c1cccnc1)c1cccnc1` the “activity change, negative = cytotoxicity” value was -4.85% [at 42.5 µM]. In the case of `OC1CCCc2ccccc21` (stereo not given), the “activity change, negative = cytotoxicity” value is reported as 1.18%. For `CC1CCC2CC1C2(C)C` (stereo not given), the Potency was “inactive”. With `CCC(C)C1CCCCC1=O` (stereo not given) the “activity change, negative = cytotoxicity” value was 4.14%. With `CCCOCC(C)OCC(C)O` (stereo not given) the “activity change, negative = cytotoxicity” value was 0.136%. With `NC(=O)c1ccncc1` the “activity change, negative = cytotoxicity” value was -13.4%. For `CCCCCCCC[Si](OCC)(OCC)OCC`, the “activity change, negative = cytotoxicity” value was 10.5%. In the case of `O=C(O)Cc1cccc2ccccc12`, the Potency is reported as “inactive”. In the case of `C[C@]12CC[C@@H]3c4ccc(O)cc4CC[C@H]3[C@@H]1CC[C@@H]2O`, the Potency is reported as “inactive”. In the case of `CCCC(C)c1ccccc1O` (stereo not given), the “activity change, negative = cytotoxicity” value is reported as -16%. For `CC(CO)(CO)CO`, the “activity change, negative = cytotoxicity” value was -2.14%. In the case of `c1ccc(CNCCNCc2ccccc2)cc1`, the “activity change, negative = cytotoxicity” value is reported as 2.15% [at 42.5 µM]. In the case of `Cc1cc(C)c(O)c(C(C)(C)C)c1`, the “activity change, negative = cytotoxicity” value is reported as 0.976%. In the case of `C=CC(=C)CCCC(C)(C)OC(C)=O`, the “activity change, negative = cytotoxicity” value is reported as -2.1%. With `COc1ncnc(NS(=O)(=O)c2ccc(N)cc2)c1OC` the “activity change, negative = cytotoxicity” value was -2.56% [at 42.5 µM]. For `CC1=NN(c2cc(S(=O)(=O)O)ccc2Cl)C(=O)C1N=Nc1ccccc1` (stereo not given), the “activity change, negative = cytotoxicity” value was 18.8%. With `COc1ccc(C(=O)c2ccccc2O)c(O)c1` the Potency was “inactive”. In the case of `CCCCCCCC(=O)OCC(COC(=O)CCCCCCC)OC(=O)CCCCCCC`, the Potency is reported as “inactive”. With `CCCCCCCC/C=C\CCCCCCCC(=O)OC[C@@H](O)[C@H]1OC[C@H](O)[C@H]1O` the “activity change, negative = cytotoxicity” value was -3.12%. With `Nc1ccc(Nc2ccccc2)cc1` the Potency was “inactive”. In the case of `CC(CO)(CO)C(=O)O`, the “activity change, negative = cytotoxicity” value is reported as -12.3%. In the case of `O=C(OCCCCCOC(=O)c1ccccc1)c1ccccc1`, the “activity change, negative = cytotoxicity” value is reported as 2.17%. With `COC(=O)c1ccc(C(=O)OC)cc1` the Potency was “inactive”. In the case of `CC(=O)NCCO`, the “activity change, negative = cytotoxicity” value is reported as 1.44%. `BrC/C=C/CBr` gave an activity change, negative = cytotoxicity of 3.61% [at 18.9 µM]. In the case of `Nc1ccc(Cl)cc1Cl`, the Potency is reported as “inactive”. With `COc1ccc(/C=C/C(=O)c2ccc(OC)cc2OC)cc1` the “activity change, negative = cytotoxicity” value was 11.7% [at 42.5 µM]. For `CC(=O)OCC(COC(C)=O)OC(C)=O`, the Potency was “inactive”. With `Fc1ccccc1-c1ccccc1` the “activity change, negative = cytotoxicity” value was 7.79%. In the case of `c1ccc(CCc2ccccc2)cc1`, the “activity change, negative = cytotoxicity” value is reported as -7%. With `CC(C)(CO)[C@@H](O)C(=O)NCCCO` the “activity change, negative = cytotoxicity” value was 13% [at 42.5 µM]. In the case of `OC1(c2ccc(Cl)cc2)CCNCC1`, the “activity change, negative = cytotoxicity” value is reported as -1.78% [at 42.5 µM]. For `Cc1ccccc1C(=O)O`, the “activity change, negative = cytotoxicity” value was 1.66%. For `C1COCCO1`, the “activity change, negative = cytotoxicity” value was -10.9%. In the case of `CCCc1cc(C(N)=S)ccn1`, the “activity change, negative = cytotoxicity” value is reported as 2.01% [at 42.5 µM]. With `COc1cccc(OC)c1O` the “activity change, negative = cytotoxicity” value was 4.87%.
